Inconclusive results are not listed. The source made the active and inactive calls. Calls follow the shape of the dose curve; as a rule, active = well fitted inhibition curve with a large enough effect; inconclusive = small, poorly fitted or top-dose-only effect; inactive = no such curve, though single readings can be large or run the other way.
target: Tumor susceptibility gene 101 protein (Homo sapiens) (UniProt Q99816); experiment: qHTS Assay for Iinhibitors of HIV-1 Budding by Blocking the Interaction of PTAP/TSG101: Hit Validation in TR assay; conditions: Tsg101 binding domain + Texas Red-labeled PTAP peptide, fluorescence polarization, 20 min; series mostly up to 57.5 µM
How it was run: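 Fluorescence polarization: Tsg101 binding domain (10 uM final) with Texas Red-labelled PTAP peptide (50 nM final) in HEPES pH 7.5, 0.15 M NaCl, Tween 20, EDTA, TCEP; 20 min binding at room temperature after compound addition.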

Sequence of Tumor susceptibility gene 101 protein (Homo sapiens) (Q99816 whole entry, looked up, the tested form may be a part): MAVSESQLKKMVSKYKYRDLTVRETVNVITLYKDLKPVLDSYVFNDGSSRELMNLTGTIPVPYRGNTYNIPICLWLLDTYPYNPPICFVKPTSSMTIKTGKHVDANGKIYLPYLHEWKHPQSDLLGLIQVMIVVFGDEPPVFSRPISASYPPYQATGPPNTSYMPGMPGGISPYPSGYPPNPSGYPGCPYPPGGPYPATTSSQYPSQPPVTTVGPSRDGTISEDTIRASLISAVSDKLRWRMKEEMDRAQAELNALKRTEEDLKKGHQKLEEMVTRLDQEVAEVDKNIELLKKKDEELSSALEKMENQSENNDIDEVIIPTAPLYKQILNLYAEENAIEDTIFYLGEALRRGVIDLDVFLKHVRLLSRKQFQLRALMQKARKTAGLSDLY

Potency, inactive:
CC1CCCN(Cc2c(O)ccc3c2O/C(=C\c2ccco2)C3=O)C1 (centres undefined), COc1ccc2c(C=Nc3c(C)n(C)n(-c4ccccc4)c3=O)c(O)n(Cc3ccco3)c(=O)c2c1, O=[N+]([O-])c1ccc(-c2cn3nc(-c4ccccc4)c(-c4ccccc4)nc3n2)cc1, N#CC(C(=O)NCc1ccccc1)c1nc2ccccc2nc1N1CCCC1 (centres undefined), O=C1c2cccc3c(O)ccc(c23)C(=O)N1c1ccc(Cl)cc1, Cc1nc(Nc2ccc(S(=O)(=O)N3CCCCC3C)cc2)c2nnn(Cc3ccccc3)c2n1 (centres undefined), C=C1CCN(c2ccc(C(=O)O)cc2[N+](=O)[O-])CC1, Cc1cc(Br)ccc1NC(=O)c1sc2nc3n(c(=O)c2c1C)CCCC3, S=C(Nc1ccc(N2CCOCC2)cc1)Nc1ccc2nc(-c3ccco3)c(-c3ccco3)nc2c1, OC(CN1CCN(c2ccccn2)CC1)Cn1c2ccccc2c2ccccc21 (centres undefined), COc1cccc2c1C(=O)c1c(O)c3c(c(O)c1C2=O)CC(O)(C(C)=O)CC3OC1CC(O)C(O)C(C)O1 (centres undefined), CCNc1ccc2noc3c2c1C(=O)c1ccccc1-3, CCCN(CCC)S(=O)(=O)c1ccc(C(=O)OCCN2C(=O)c3cccc4c(N5CCOCC5)ccc(c34)C2=O)cc1, CCN(CC)c1ccc2cc(C(=O)NNC(=O)c3ccc(S(=O)(=O)N4CCCCC4)cc3)c(=O)oc2c1, O=c1[nH]c(-[n+]2ccccc2)c(/C=N/NC([S-])=Nc2ccccc2)s1, C[C@H](O)C(=O)C1=Nc2c(nc(N)[nH]c2=O)NC1, CCCCCn1nc(-c2ccccc2)c2nc3ccccc3nc21, Cn1cc(/C=C(\C#N)C(=O)Nc2ccccc2O)c2ccccc21, CCN(CC)c1nc2ccccc2nc1C(C#N)C(=O)NCCc1ccccc1 (centres undefined), Oc1ccc2ccc3cccc[n+]3c2c1, CC(=O)n1c(C=Nc2ccc(Cl)cc2)c(O)c2ccccc21, CCC1(c2ccccc2)NC(=O)N(CC(=O)Nc2ccc(OC)nc2)C1=O (centres undefined), Nc1cccc(N2C(=O)c3cccc4c(N)ccc(c34)C2=O)c1, CCN(CC)c1ccc(/C=C(\C#N)C(=O)NCc2ccccc2)cc1, O=C(Nc1ccccc1F)C(=Cc1sc(N2CCOCC2)nc1-c1ccccc1)C(=O)Nc1ccccc1F, NS(=O)(=O)c1ccc(N=Nc2c[nH]c(=O)c(O)c2)cc1, Oc1oc(-c2ccccc2)nc1C=Nc1cccc2ccccc12, COc1ccc(OC)c(/C=C(\C#N)c2nc3ccccc3c(=O)[nH]2)c1, Cc1cc2nc3c(=O)[nH]c(=O)[nH]c3nc2c([N+](=O)[O-])c1N, Cc1cccc(NC(=S)NCCC(c2ccccc2)c2ccccc2)c1, CCn1c(/C=C/c2cc[n+](C)cc2)nc2ccccc21, O=C(C1=NN(c2ccccc2)C2C(=O)N(c3ccccc3Cl)C(=O)C12)c1ccccc1 (centres undefined), Cc1ccc(C)c2nc3sc(C(=O)N4CCCc5ccccc54)c(N)c3cc12, Cc1cc[n+](-c2[nH]c(=O)sc2/C=N/N=C(\[O-])c2ccccc2)cc1C, CCn1c(C)cc(C=C2C(=O)c3ccccc3C2=O)c1C, CC1CCCN(c2nc3ccccc3nc2C(C#N)S(=O)(=O)c2ccccc2)C1 (centres undefined), CCOC(=O)/C(C#N)=C\c1ccc(N2CCN(C/C=C/c3ccccc3)CC2)cc1, C(=N\NC1=Nc2cccc3cccc1c23)/c1ccccc1, CCOC(=O)Cn1c(=O)c(-c2cc(Br)ccc2N)nc2ccccc21

Reference: PubChem BioAssay AID651599 (National Center for Advancing Translational Sciences (NCATS), 2012)
